More than one record can exist for a structure, and the calls need not agree. Calls of active or inactive are those of the source. The calls were made as follows: active = hit-call score of the fitted dose curve at least 0.9, where 1 is the maximum; inactive = score below 0.9.
These compounds were tested on Human Leukocyte Antigen - DR isotype (HLADR), HLA-DRA (gene 3122) (assay: BSK_CASM3C_HLADR: BioMAP Diversity Plus: CASM3C Assay for Human Leukocyte Antigen - DR isotype (HLADR) Biomarker Activity (AID 2283043;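 also: cell-surface HLA-DR protein level quantified by ELISA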)). Details: primary human coronary artery smooth muscle cells; actives raise or lower the signal.

outcome, inactive:
Nc1nc2ncc(CNc3ccc(C(=O)N[C@@H](CCC(=O)O)C(=O)O)cc3)nc2c(=O)[nH]1
COCCOCCOCCOC
COCCOc1cc2cc(C(=O)NC3CCN(C(C)C)CC3)n(CC(=O)Nc3ccc(Cl)cn3)c2cn1
CC(C)CCCCCCCOC(=O)CCCCC(=O)OCCCCCCCC(C)C
Cn1c(=O)c2c(ncn2C)n(C)c1=O
CC(C)CCO
CCNc1ccccc1
CCOCCOCCOCCO
Cc1[nH]cnc1C[C@H]1CCc2c(C)c3ccccc3n2C1=O
COC(=O)c1ccccc1O
CC(C)=CCC/C(C)=C/CO
CC(C)CCCCCCOC(=O)c1ccc(C(=O)OCCCCCCC(C)C)c(C(=O)OCCCCCCC(C)C)c1
COc1ccc(/C=C/S(=O)(=O)NC(=O)c2ccc(C)cc2Cl)cc1
CCN(C(=O)c1cc(C)cc(OC[C@H](C)Nc2ccncc2)c1)C(C)C
CCCN(C1CCN(C(=O)C2CCNCC2)CC1)[C@@H]1CCc2ccc(OC)cc2C1
CC[C@H]1OC(=O)[C@H](C)[C@@H](O[C@H]2C[C@@](C)(OC)[C@@H](O)[C@H](C)O2)[C@H](C)[C@@H](O[C@@H]2O[C@H](C)C[C@H](N(C)C)[C@H]2O)[C@](C)(O)C[C@@H](C)C(=O)[C@H](C)[C@@H](O)[C@]1(C)O
CN(C)c1ccc(N=NS(=O)(=O)O)cc1
O=c1[nH]c2ccc(S(=O)CCN3CCC(Cc4ccc(F)cc4)CC3)cc2o1 (centres undefined)
Cn1cnc([N+](=O)[O-])c1Sc1ncnc2nc[nH]c12
CCOC(=O)CC(CC(=O)OCC)(OC(C)=O)C(=O)OCC
CC(C)=CCCC(C)=CC=O

AC50, active:
O=C(CCCCCCCCc1cccnc1)N1CCC(C=C(c2ccccc2)c2ccccc2)CC1 35 µM
CCc1cc(SCc2sc(-c3ccc(C(F)(F)F)cc3)nc2CN2CCN(c3ccc(OC)cc3)CC2)ccc1OCC(=O)O 18.7 µM
Cn1c(=O)cc(Oc2ccc(F)cc2F)c2cnc(NCC(C)(C)O)nc21 1.42 µM
O=c1n(CC2CO2)c(=O)n(CC2CO2)c(=O)n1CC1CO1 (centres undefined) 15.3 µM
COc1ccc2sc(C(=O)Nc3nnn[nH]3)c(OC(C)C)c2c1 13.3 µM
Cc1c(-c2cccnc2)c2ccccc2n1CCCCC(=O)O 3.97 µM
Cn1cnc([N+](=O)[O-])c1Sc1ncnc2nc[nH]c12 11.3 µM
O=C(OC[C@H]1O[C@@H](OC(=O)c2cc(O)c(O)c(OC(=O)c3cc(O)c(O)c(O)c3)c2)[C@H](OC(=O)c2cc(O)c(O)c(OC(=O)c3cc(O)c(O)c(O)c3)c2)[C@@H](OC(=O)c2cc(O)c(O)c(OC(=O)c3cc(O)c(O)c(O)c3)c2)[C@@H]1OC(=O)c1cc(O)c(O)c(OC(=O)c2cc(O)c(O)c(O)c2)c1)c1cc(O)c(O)c(OC(=O)c2cc(O)c(O)c(O)c2)c1 6.1 µM
CCOc1cccc(-n2cc(C(=O)N3CCN(c4cc(C(=O)O)c5ccccc5c4)CC3)nc2-c2ccc(C)cc2)c1 27 µM

What follows are compounds tested on Macrophage colony-stimulating factor (MCSF), CSF1 (gene 1435) (assay: BSK_CASM3C_MCSF: BioMAP Diversity Plus: CASM3C Assay for Macrophage colony-stimulating factor (MCSF) Biomarker Activity (AID 2283044;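 also: M-CSF protein amount quantified by ELISA after 24 h exposure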)). Details: primary human coronary artery smooth muscle cells; actives raise or lower the signal.

outcome, inactive:
Nc1nc2ncc(CNc3ccc(C(=O)N[C@@H](CCC(=O)O)C(=O)O)cc3)nc2c(=O)[nH]1
COCCOCCOCCOC
COCCOc1cc2cc(C(=O)NC3CCN(C(C)C)CC3)n(CC(=O)Nc3ccc(Cl)cn3)c2cn1
CC(C)CCCCCCCOC(=O)CCCCC(=O)OCCCCCCCC(C)C
Cn1c(=O)c2c(ncn2C)n(C)c1=O
Cn1c(=O)cc(Oc2ccc(F)cc2F)c2cnc(NCC(C)(C)O)nc21
CC(C)CCO
O=c1n(CC2CO2)c(=O)n(CC2CO2)c(=O)n1CC1CO1 (centres undefined)
CCNc1ccccc1
CCOCCOCCOCCO
Cc1[nH]cnc1C[C@H]1CCc2c(C)c3ccccc3n2C1=O
COC(=O)c1ccccc1O
CC(C)=CCC/C(C)=C/CO
CC(C)CCCCCCOC(=O)c1ccc(C(=O)OCCCCCCC(C)C)c(C(=O)OCCCCCCC(C)C)c1
COc1ccc(/C=C/S(=O)(=O)NC(=O)c2ccc(C)cc2Cl)cc1
CCN(C(=O)c1cc(C)cc(OC[C@H](C)Nc2ccncc2)c1)C(C)C
CCCN(C1CCN(C(=O)C2CCNCC2)CC1)[C@@H]1CCc2ccc(OC)cc2C1
Cc1c(-c2cccnc2)c2ccccc2n1CCCCC(=O)O
CC[C@H]1OC(=O)[C@H](C)[C@@H](O[C@H]2C[C@@](C)(OC)[C@@H](O)[C@H](C)O2)[C@H](C)[C@@H](O[C@@H]2O[C@H](C)C[C@H](N(C)C)[C@H]2O)[C@](C)(O)C[C@@H](C)C(=O)[C@H](C)[C@@H](O)[C@]1(C)O
CN(C)c1ccc(N=NS(=O)(=O)O)cc1
O=c1[nH]c2ccc(S(=O)CCN3CCC(Cc4ccc(F)cc4)CC3)cc2o1 (centres undefined)
Cn1cnc([N+](=O)[O-])c1Sc1ncnc2nc[nH]c12
CCOC(=O)CC(CC(=O)OCC)(OC(C)=O)C(=O)OCC
O=C(OC[C@H]1O[C@@H](OC(=O)c2cc(O)c(O)c(OC(=O)c3cc(O)c(O)c(O)c3)c2)[C@H](OC(=O)c2cc(O)c(O)c(OC(=O)c3cc(O)c(O)c(O)c3)c2)[C@@H](OC(=O)c2cc(O)c(O)c(OC(=O)c3cc(O)c(O)c(O)c3)c2)[C@@H]1OC(=O)c1cc(O)c(O)c(OC(=O)c2cc(O)c(O)c(O)c2)c1)c1cc(O)c(O)c(OC(=O)c2cc(O)c(O)c(O)c2)c1
CC(C)=CCCC(C)=CC=O

AC50, active:
O=C(CCCCCCCCc1cccnc1)N1CCC(C=C(c2ccccc2)c2ccccc2)CC1 38 µM
CCc1cc(SCc2sc(-c3ccc(C(F)(F)F)cc3)nc2CN2CCN(c3ccc(OC)cc3)CC2)ccc1OCC(=O)O 36.1 µM
COc1ccc2sc(C(=O)Nc3nnn[nH]3)c(OC(C)C)c2c1 19.9 µM
CCOc1cccc(-n2cc(C(=O)N3CCN(c4cc(C(=O)O)c5ccccc5c4)CC3)nc2-c2ccc(C)cc2)c1 19.2 µM

— PubChem BioAssay (EPA / NIEHS)
